Results filed as inconclusive are left out. Calls of active or inactive are those of the source. How the source made its calls: active means hit-call score of the fitted dose curve at least 0.9, where 1 is the maximum; inconclusive means response in the unintended direction; inactive means score below 0.9.
Tests used:
[1] = molecular target: human Dual Specificity Protein Phosphatase 3 (DUSP3), DUSP3 (gene 1845) (UniProt P51452); assay: NVS_ENZ_hDUSP3: NovaScreen (NVS) Enzymatic Assay for human Dual Specificity Protein Phosphatase 3 (DUSP3) (AID 2283152);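 further: phosphatase activity of recombinant human DUSP3 on a fluorogenic substrate without cells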
human Dual Specificity Protein Phosphatase 3 (DUSP3), DUSP3 (gene 1845), sequence (P51452 whole entry, looked up): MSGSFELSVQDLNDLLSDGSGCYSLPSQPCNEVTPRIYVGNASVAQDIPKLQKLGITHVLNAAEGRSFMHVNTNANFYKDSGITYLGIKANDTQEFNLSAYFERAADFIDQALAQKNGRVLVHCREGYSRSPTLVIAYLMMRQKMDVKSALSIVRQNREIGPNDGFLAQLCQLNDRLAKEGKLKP
In short: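 Cell-free fluorescence-intensity enzyme activity assay with recombinant protein and substrate; loss of signal fitted relative to DMSO baseline. Primary screen in duplicate at 25 uM, actives then run in concentration series; measured 0 h after dosing.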

[2] = molecular target: Glycogen synthase kinase-3 beta (Homo sapiens) (UniProt P49841); assay: NVS_ENZ_hGSK3b: NovaScreen (NVS) Enzymatic Assay for human Glycogen Synthase Kinase-3 beta (GSK3b) (AID 2283165)
Glycogen synthase kinase-3 beta (Homo sapiens), sequence (P49841 whole entry, looked up): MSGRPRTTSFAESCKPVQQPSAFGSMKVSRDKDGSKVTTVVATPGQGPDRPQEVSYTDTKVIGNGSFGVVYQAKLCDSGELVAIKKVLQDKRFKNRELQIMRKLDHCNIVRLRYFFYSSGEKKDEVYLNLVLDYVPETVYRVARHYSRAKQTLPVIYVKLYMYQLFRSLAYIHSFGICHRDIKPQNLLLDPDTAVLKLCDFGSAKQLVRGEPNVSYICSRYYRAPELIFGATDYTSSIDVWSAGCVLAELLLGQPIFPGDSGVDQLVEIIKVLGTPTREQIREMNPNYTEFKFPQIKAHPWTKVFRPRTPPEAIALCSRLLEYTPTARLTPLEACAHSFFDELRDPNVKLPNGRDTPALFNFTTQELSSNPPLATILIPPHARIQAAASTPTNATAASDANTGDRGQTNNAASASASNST
In short: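 Recombinant enzyme with specific fluorescent substrate, 1 h, product separated by electrophoretic mobility shift. Primary duplicate screen at 25 uM; actives (e.g. 30% inhibition) followed in singleton concentration-response to 50 uM. Signal loss fitted versus DMSO.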

[3] = molecular target: human Colony Stimulating Factor 1 Receptor (CSF1R), CSF1R (gene 1436) (UniProt P07333); assay: NVS_ENZ_hCSF1R: NovaScreen (NVS) Enzymatic Assay for human Colony Stimulating Factor 1 Receptor (CSF1R) (AID 2283150)
human Colony Stimulating Factor 1 Receptor (CSF1R), CSF1R (gene 1436), sequence (P07333 whole entry, looked up): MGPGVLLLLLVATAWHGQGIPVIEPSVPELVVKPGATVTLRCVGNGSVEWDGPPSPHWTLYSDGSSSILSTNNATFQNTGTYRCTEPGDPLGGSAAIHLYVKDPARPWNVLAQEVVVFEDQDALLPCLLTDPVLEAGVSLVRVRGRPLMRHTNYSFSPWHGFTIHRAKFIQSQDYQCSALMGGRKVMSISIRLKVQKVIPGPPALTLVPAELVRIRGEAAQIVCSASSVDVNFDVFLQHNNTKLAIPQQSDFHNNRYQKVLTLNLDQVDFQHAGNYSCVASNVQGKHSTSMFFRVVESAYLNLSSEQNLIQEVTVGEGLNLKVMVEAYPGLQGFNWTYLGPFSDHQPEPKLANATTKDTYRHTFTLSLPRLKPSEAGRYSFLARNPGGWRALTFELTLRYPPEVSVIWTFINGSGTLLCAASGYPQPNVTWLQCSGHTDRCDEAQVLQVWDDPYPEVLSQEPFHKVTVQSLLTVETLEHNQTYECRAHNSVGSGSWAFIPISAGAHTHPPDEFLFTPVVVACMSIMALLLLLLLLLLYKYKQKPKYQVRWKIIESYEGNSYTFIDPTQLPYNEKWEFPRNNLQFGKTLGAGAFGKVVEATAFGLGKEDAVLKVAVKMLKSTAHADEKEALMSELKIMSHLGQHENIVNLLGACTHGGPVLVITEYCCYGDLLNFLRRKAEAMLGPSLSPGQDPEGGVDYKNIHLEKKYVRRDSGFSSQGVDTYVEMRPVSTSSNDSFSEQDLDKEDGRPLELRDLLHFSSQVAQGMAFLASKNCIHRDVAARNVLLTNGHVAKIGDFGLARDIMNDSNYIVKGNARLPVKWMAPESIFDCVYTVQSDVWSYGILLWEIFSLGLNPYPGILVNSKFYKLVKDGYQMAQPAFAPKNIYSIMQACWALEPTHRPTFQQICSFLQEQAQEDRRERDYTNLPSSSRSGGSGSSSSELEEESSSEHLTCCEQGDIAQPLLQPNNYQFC
In short: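 Compounds screened in duplicate at 25 uM, then concentration-response (top 50 uM) for those passing threshold such as 30% inhibition; recombinant CSF1R activity measured 1 h post-dosing via fluorescent substrate/product mobility-shift separation, loss of signal versus DMSO.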

[4] = molecular target: human Janus Kinase 2 (Jak2), JAK2 (gene 3717) (UniProt O60674); assay: NVS_ENZ_hJak2: NovaScreen (NVS) Enzymatic Assay for human Janus Kinase 2 (Jak2) (AID 2283169)
human Janus Kinase 2 (Jak2), JAK2 (gene 3717), sequence (O60674 whole entry, looked up): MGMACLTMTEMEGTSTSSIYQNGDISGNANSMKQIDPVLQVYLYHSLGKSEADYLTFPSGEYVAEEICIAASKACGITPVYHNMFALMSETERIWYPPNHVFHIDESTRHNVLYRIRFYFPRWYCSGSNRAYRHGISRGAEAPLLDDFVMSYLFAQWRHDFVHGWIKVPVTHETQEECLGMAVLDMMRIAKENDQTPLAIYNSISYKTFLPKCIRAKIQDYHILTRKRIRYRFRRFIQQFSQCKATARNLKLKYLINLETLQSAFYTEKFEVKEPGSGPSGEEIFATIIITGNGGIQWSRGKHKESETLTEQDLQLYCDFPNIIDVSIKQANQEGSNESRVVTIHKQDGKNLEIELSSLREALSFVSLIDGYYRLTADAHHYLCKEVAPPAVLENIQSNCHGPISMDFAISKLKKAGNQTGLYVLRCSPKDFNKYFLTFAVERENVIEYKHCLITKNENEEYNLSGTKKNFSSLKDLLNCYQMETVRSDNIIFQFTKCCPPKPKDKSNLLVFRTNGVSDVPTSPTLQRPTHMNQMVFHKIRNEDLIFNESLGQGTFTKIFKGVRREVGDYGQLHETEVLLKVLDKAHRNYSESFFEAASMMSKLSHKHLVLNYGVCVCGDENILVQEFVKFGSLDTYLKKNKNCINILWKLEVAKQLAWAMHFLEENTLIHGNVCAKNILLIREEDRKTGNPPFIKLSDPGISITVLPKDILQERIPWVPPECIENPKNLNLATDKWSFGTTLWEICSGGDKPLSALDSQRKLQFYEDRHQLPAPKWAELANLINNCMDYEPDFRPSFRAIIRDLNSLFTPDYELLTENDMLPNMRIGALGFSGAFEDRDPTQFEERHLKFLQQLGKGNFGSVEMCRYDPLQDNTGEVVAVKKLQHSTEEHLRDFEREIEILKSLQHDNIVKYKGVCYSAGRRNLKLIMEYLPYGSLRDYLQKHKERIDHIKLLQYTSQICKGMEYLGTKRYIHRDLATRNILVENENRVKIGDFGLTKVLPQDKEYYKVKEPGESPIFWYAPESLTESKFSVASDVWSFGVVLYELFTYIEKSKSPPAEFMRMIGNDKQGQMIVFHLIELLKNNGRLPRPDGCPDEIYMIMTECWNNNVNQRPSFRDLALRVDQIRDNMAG
In short: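 Single-point duplicate screen at 25 uM, with hits run in concentration series to a 50 uM top dose. Substrate-product separation by mobility shift with fluorescence detection, 1 h post-dosing; DMSO baseline.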

[5] = molecular target: human Esterase Plasma (ES), BCHE (gene 590) (UniProt P06276); assay: NVS_ENZ_hES: NovaScreen (NVS) Enzymatic Assay for human Esterase Plasma (ES) (AID 2283157)
human Esterase Plasma (ES), BCHE (gene 590), sequence (P06276 whole entry, looked up): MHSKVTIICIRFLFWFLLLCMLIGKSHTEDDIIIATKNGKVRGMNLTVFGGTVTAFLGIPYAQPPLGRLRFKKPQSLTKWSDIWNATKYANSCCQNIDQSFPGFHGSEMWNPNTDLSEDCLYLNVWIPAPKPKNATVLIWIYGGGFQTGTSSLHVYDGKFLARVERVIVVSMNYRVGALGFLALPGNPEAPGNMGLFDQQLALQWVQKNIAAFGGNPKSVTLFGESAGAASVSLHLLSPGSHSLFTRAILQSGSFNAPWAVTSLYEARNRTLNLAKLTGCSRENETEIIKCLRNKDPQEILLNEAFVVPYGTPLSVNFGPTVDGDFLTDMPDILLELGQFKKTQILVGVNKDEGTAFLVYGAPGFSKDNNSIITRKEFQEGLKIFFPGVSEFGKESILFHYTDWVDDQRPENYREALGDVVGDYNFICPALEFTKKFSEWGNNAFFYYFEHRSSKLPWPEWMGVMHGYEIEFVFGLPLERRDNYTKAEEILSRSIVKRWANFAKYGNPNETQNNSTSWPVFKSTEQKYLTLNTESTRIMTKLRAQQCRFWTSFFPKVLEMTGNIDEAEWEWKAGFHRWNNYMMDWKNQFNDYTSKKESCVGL
In short: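 Screening ran at 25 uM in duplicate, followed by singleton concentration series reaching 50 uM for actives. Human plasma protein, colorimetric detection, 0.25 h exposure, DMSO negative control.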

[6] = molecular target: human Insulin Receptor (InsR), INSR (gene 3643) (UniProt P06213); assay: NVS_ENZ_hInsR: NovaScreen (NVS) Enzymatic Assay for human Insulin Receptor (InsR) (AID 2283168)
human Insulin Receptor (InsR), INSR (gene 3643), sequence (P06213 whole entry, looked up): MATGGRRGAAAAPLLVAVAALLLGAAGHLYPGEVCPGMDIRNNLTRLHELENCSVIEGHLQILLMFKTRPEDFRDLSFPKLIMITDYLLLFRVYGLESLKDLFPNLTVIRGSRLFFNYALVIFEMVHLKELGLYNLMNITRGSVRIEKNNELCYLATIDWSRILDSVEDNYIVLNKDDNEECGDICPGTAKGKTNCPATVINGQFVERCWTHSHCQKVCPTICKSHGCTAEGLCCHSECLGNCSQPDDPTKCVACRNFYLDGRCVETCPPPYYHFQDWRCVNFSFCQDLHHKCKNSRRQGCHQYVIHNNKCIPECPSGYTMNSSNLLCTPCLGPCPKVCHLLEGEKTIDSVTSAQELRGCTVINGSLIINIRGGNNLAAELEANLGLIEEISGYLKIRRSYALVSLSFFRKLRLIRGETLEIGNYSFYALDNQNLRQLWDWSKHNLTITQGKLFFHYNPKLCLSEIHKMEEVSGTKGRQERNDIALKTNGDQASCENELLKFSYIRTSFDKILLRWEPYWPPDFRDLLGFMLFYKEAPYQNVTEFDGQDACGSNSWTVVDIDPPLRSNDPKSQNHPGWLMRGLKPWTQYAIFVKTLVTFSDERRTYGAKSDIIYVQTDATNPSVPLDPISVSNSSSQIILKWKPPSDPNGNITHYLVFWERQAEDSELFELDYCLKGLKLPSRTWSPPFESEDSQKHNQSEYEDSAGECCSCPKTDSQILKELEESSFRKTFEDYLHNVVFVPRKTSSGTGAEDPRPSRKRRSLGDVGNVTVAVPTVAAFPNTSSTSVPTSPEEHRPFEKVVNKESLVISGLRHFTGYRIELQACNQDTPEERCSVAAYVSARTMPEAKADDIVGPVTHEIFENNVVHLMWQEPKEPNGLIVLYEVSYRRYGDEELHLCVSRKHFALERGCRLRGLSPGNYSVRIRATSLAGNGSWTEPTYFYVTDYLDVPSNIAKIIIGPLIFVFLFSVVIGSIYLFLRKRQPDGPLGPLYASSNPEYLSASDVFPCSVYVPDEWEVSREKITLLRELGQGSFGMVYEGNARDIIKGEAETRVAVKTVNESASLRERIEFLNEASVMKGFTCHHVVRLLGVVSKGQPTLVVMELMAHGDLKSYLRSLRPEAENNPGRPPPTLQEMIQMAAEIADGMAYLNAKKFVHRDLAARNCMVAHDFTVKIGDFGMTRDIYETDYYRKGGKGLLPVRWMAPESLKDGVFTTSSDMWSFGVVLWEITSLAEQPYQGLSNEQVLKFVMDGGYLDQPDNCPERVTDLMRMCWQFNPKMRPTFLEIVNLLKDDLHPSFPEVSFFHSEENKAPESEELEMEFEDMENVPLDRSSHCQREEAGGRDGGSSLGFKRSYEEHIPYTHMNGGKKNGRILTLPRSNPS
In short: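 Cell-free enzyme assay read 1 h post-dose by fluorescence after substrate/product mobility-shift separation. Duplicate 25 uM primary screen, then singleton concentration-response up to 50 uM for compounds passing threshold; loss of signal vs DMSO.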

[7] = molecular target: human c-Jun N-terminal Kinases (JNK2), MAPK9 (gene 5601) (UniProt P45984); assay: NVS_ENZ_hJNK2: NovaScreen (NVS) Enzymatic Assay for human c-Jun N-terminal Kinases (JNK2) (AID 2283171)
In short: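 Chemicals first tested in duplicate at 25 uM, then in singleton concentration series up to 50 uM, against extracted JNK2 enzyme. Activity loss read by fluorescence with mobility-shift separation 1 h post-dose; DMSO baseline.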

[8] = molecular target: human Ephrin type-A Receptor 1 (EphA1), EPHA1 (gene 2041) (UniProt P21709); assay: NVS_ENZ_hEphA1: NovaScreen (NVS) Enzymatic Assay for human Ephrin type-A Receptor 1 (EphA1) (AID 2283158);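 further: activity is signal loss versus DMSO meaning EphA1 kinase inhibition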
In short: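 Fluorescent substrate conversion, resolved by mobility-shift separation, measured 1 hour post-dosing using recombinant enzyme; signal loss relative to DMSO baseline. Single-concentration duplicates at 25 uM preceded singleton concentration series topping at 50 uM.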

[9] = molecular target: Histone deacetylase 3 (Homo sapiens) (UniProt O15379); assay: NVS_ENZ_hHDAC3: NovaScreen (NVS) Enzymatic Assay for human Histone Deacetylase 3 (HDAC3) (AID 2283163)
In short: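 Cell-free enzyme format: loss of fluorescent product after mobility-shift separation, 1 h incubation, recombinant human HDAC3. Single 25 uM duplicate screen first, then concentration series to a 50 uM top for hits; DMSO as baseline.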

[10] = molecular target: human LYN Proto-Oncogene, Src family Tyrosine Kinase (LynA), LYN (gene 4067) (UniProt P07948); assay: NVS_ENZ_hLynA: NovaScreen (NVS) Enzymatic Assay for human LYN Proto-Oncogene, Src family Tyrosine Kinase (LynA) (AID 2283173)
In short: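 Recombinant kinase with fluorescent substrate; product separated from substrate by electrophoretic mobility shift and read 1 h after dosing. Duplicate screen at 25 uM, then concentration-response up to 50 uM; activity scored as signal loss against DMSO.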

Which outcome [1] does the source give for `CCCCCCCCOc1ccc(C(=O)c2ccccc2)c(O)c1` here?
The outcome was “inactive”.

With `CCCCCCCCOC(=O)c1cc(O)c(O)c(O)c1` as the molecule, how does the outcome [1] read?
Its outcome is “inactive”.

What about the outcome [2] of the same molecule?
Its outcome is “inactive”.

Which results are given for `CC(C)(C)c1csc(-c2cc3cc(OCc4ccccc4CC(=O)O)ccc3o2)n1`?
outcome [3]: inactive; AC50 [4]: 0.00515 µM (active)

How did the outcome [3] turn out when `Cc1oc2c(NC(=O)c3c(Cl)cccc3Cl)cccc2c1C(C)(C)O` was run?
The outcome was “inactive”.

Which results are given for `O=C(O)Cc1cc(I)c(Oc2ccc(O)c(I)c2)c(I)c1`?
outcome [3]: inactive; outcome [4]: inactive

Which outcome [3] does the source give for `c1ccc2ccccc2c1` here?
The outcome was “inactive”.

For `Cc1c2ccccc2c(C)c2c1ccc1ccccc12`, which outcome [1] is on record?
The outcome was “inactive”.

And the outcome [5]?
The outcome was “inactive”.

Which AC50 [1] does the source give for `CCN(Cc1cccnc1)C(=O)c1cccc(Cl)c1[C@]1(C)C(=O)N(Cc2ccc(OC)cc2OC)c2ccc(Cl)cc21` here?
Its AC50 is 14.1 µM (active).

What about the AC50 [5] of the same molecule?
The AC50 was 16.8 µM (active).

And the outcome [2]?
The outcome was “inactive”.

With `Cc1occc1C(=O)Nc1ccc(C(=O)N2CCC(F)(F)/C(=C\C(=O)N3CCC(N4CCCCC4)CC3)c3ccccc32)cc1` as the molecule, how does the outcome [5] read?
The outcome was “inactive”.

For `COc1cc(C(=O)NC2CCN(C)CC2)ccc1Nc1ncc2c(n1)N(C1CCCC1)CC(F)(F)C(=O)N2C`, which AC50 [3] is on record?
The AC50 was 11.2 µM (active).

What about the outcome [5] of the same molecule?
The outcome was “inactive”.

What about the AC50 [6] of the same molecule?
Its AC50 is 0.00746 µM (active).

What about the outcome [7] of the same molecule?
Its outcome is “inactive”.

For `O=C1CCC(C2CCCCC2)CC1`, which AC50 [1] is on record?
Its AC50 is 22.2 µM (active).

What does the source list for `C[C@]12CC[C@@H]3c4ccc(O)cc4CC[C@H]3[C@@H]1CC[C@H]2O`?
outcome [3]: inactive; outcome [5]: inactive

What does the source list for `CCCC(=O)OCCC(C)C`?
outcome [3]: inactive; outcome [7]: inactive

With `CCN(Cc1cccc(S(=O)(=O)O)c1)c1ccc(C(=C2C=CC(=[N+](CC)Cc3cccc(S(=O)(=O)O)c3)C=C2)c2ccccc2S(=O)(=O)[O-])cc1` as the molecule, how does the AC50 [3] read?
Its AC50 is 2.94 µM (active).

And the AC50 [1]?
Its AC50 is 12.5 µM (active).

And the AC50 [4]?
The AC50 was 12.4 µM (active).

`CC/C(=C(/CC)c1ccc(O)cc1)c1ccc(O)cc1` was tested. Which outcome [3] did it give?
The outcome was “inactive”.

And the outcome [5]?
The outcome was “inactive”.

What about the outcome [8] of the same molecule?
Its outcome is “inactive”.

With `Cc1ccc2oc(CN(Cc3ccccc3)C(=O)Nc3c(F)cc(F)cc3F)c(-c3ccc(Cl)cc3)c2c1` as the molecule, how does the AC50 [1] read?
The AC50 was 9.32 µM (active).

Which AC50 [1] does the source give for `Cc1cc(F)ccc1-c1cc(N2CC[C@@H](O)[C@H]2CO)ncc1N(C)C(=O)C(C)(C)c1cc(C(F)(F)F)cc(C(F)(F)F)c1` here?
The AC50 was 12.3 µM (active).

Which AC50 [1] does the source give for `CN1C(=O)N(c2ccccc2Br)Cc2cnc(Nc3ccc4c(c3)OCC(CO)O4)nc21` (centres undefined) here?
The AC50 was 8 µM (active).

And the AC50 [2]?
Its AC50 is 7.73 µM (active).

How did the AC50 [1] turn out when `O=C1c2ccccc2C(=O)N1CCc1noc(-c2ccc(CN3CCCCCC3)s2)n1` was run?
The AC50 was 19.9 µM (active).

What about the AC50 [5] of the same molecule?
Its AC50 is 18.2 µM (active).

With `O=C(Nc1ccc(Cl)cc1)Nc1ccc(Cl)c(Cl)c1` as the molecule, how does the outcome [1] read?
Its outcome is “inactive”.

With `CO[C@H]1/C=C/O[C@@]2(C)Oc3c(C)c(O)c4c(O)c(c(/C=N/N5CCN(C)CC5)c(O)c4c3C2=O)NC(=O)/C(C)=C\C=C\[C@H](C)[C@H](O)[C@@H](C)[C@@H](O)[C@@H](C)[C@H](OC(C)=O)[C@@H]1C` as the molecule, how does the AC50 [1] read?
The AC50 was 7.6 µM (active).

What does the source list for `COc1ccc2cc(S(=O)(=O)N[C@H](CC(=O)N[C@H](Cc3ccc(CN4[C@H](C)CCC[C@@H]4C)cc3)C(=O)N(C)C(C)C)c3ccc4c(c3)OCO4)ccc2c1`?
AC50 [1]: 3.86 µM (active); AC50 [5]: 7.52 µM (active); outcome [2]: inactive

`O=CCCCC=O` was tested. Which outcome [5] did it give?
Its outcome is “inactive”.

For `OC12N=C(c3ccccc3)SC1Cc1cc(Cl)ccc12` (centres undefined), which AC50 [1] is on record?
Its AC50 is 4.92 µM (active).

What about the outcome [2] of the same molecule?
Its outcome is “inactive”.

For `c1ccc(C[n+]2cccc3ccccc32)cc1`, which outcome [9] is on record?
The outcome was “inactive”.

`CC(=O)N1CCN(c2ccc(OC[C@H]3CO[C@](Cn4ccnc4)(c4ccc(Cl)cc4Cl)O3)cc2)CC1` was tested. Which outcome [9] did it give?
Its outcome is “inactive”.

Which outcome [6] does the source give for `O=C1O[C@H]([C@@H](O)CO)C(O)=C1O` here?
Its outcome is “inactive”.

For `OCCO`, which outcome [6] is on record?
Its outcome is “inactive”.

Which outcome [10] does the source give for `CCN(CC)C(=O)c1cc(S(=O)(=O)Cc2ccccc2)c(N2CCC(c3ccccc3)CC2)cc1N(CC)CCN(C)C` here?
The outcome was “inactive”.
